Screens from PubChem.
ELG1 genotoxic: genotoxicity induction in ELG1-luciferase HEK293T cells. Potency, µM (highest dose often 46 µM), for inactives: at the highest dose activity change, positive = activation, most hits filed as activators. 1.3% of 330,000 active. HEK293T ELG1-luciferase reporter, luminescence, 16 h. AID 504466; also: % of control where 0% means no effect; nearly all actives have a fitted effect of over 60% in size
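Luminescence read-out: rising ELG1-luciferase signal, reflecting elevated ELG1 protein under genetic stress, flags genotoxic compounds. Cells were treated for 16 hr at 37 °C before ONE-Glo detection.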
NPC1 prom act: activates the NPC1 promoter; Huh7 NPC1 promoter luciferase reporter, 24 h; Potency, µM (series often up to 9.22 µM), without a hit: at the highest dose activation, usual class: activators; 2.4% of 320,000 active; also: % of control where 0% means no effect; nearly all actives have a fitted effect of over 60% in size
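Luminescence read-out of NPC1 promoter-driven luciferase in stably transfected Huh7 cells; compounds delivered in DMSO and left 24 h at 37C, 5% CO2, qHTS titration format.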
FLuc modulator: inhibits or activates purified firefly luciferase, miR-21 counter-screen; Potency, µM (series often up to 57.5 µM), for the others: top-dose activity change, negative = inhibition, most hits filed as inhibitors; 6.9% of 360,000 active; purified FLuc, Km substrates, luminescence inhibition; AID 588342;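 also: plate controls were vehicle for no effect and reference inhibitor for full effect; nearly all actives have a fitted effect of over 55% in size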
Target sequence (P08659 whole entry, looked up): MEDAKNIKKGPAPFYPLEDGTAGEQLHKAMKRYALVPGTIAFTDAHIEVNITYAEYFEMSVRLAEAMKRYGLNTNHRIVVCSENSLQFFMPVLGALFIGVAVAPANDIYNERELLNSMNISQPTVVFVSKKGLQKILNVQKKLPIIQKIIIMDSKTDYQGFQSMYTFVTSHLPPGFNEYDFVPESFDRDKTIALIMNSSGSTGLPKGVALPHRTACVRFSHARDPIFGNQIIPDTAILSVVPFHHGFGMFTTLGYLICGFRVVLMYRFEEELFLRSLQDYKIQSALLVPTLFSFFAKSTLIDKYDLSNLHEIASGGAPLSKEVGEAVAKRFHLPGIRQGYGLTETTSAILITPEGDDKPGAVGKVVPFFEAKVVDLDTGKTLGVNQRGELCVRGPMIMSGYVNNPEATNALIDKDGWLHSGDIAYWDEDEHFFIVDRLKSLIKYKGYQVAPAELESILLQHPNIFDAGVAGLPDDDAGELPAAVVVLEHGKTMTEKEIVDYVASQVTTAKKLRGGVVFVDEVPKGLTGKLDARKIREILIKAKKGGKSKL
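Purified P. pyralis luciferase, 10 nM final, with Km-level 10 uM D-luciferin and 10 uM ATP in 50 mM Tris acetate pH 7.5, 10 mM Mg acetate, 0.01% Tween-20, 0.05% BSA; 6-point qHTS titration about 60 µM downward; luminescence read.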
Rab9 prom act: activators of Rab9 promoter; Huh7 Rab9 promoter-luciferase reporter, luminescence, 24 h; Potency, µM (doses to about 9.22 µM), for the others: at the highest dose activation, negative = inhibition, hits mostly activators; 2.8% of 320,000 active; AID 485297; also: % of control where 0% means no effect; nearly all actives have a fitted effect of over 60% in size
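Using Huh7 cells stably transfected with Rab9 promoter–luciferase, compounds were incubated 24 h at 37 °C, 5% CO2; luciferase luminescence was read 10 min after reagent addition.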
SMN2 splice enh: enhancers of SMN2 splice variant expression; HEK293 SMN2-luciferase splicing reporter, luminescence, 30-36 h; 2.8% of 210,000 active; Potency, µM (top dose mostly 46.1 µM), for inactives: at the top dose activity change, positive = activation, most hits filed as activators; also: % of control where 0% means no effect; nearly all actives have a fitted effect of over 55% in size
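qHTS luciferase splicing reporter: luminescence rises when SMN2 exon 7 is included in transfected HEK293 cells. Compound exposure lasted 30-36 h at 37C, with 4.5 mM final sodium butyrate as control, followed by a ONE-Glo read.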
* marks the source's active call; other numbers are inactive results; ? = inconclusive; nt = no result given; [ ] = remark or other dose. This is a sample that favours compounds with a hit; in the whole collection about 7.5% have one here. Calls follow the shape of the dose curve; as a rule, active = well fitted curve in the direction sought with a large enough effect; inconclusive = small, poorly fitted or top-dose-only effect, or another doubt; inactive = no such curve, though single readings can be large; an effect the other way counts as inactive or inconclusive. Potency is read from the fitted curve at half-maximal effect.

SMILES | ELG1 genotoxic | NPC1 prom act | FLuc modulator | Rab9 prom act | SMN2 splice enh
O=C(O)CC(C(=O)NC1CCCCC1)C1CCCO1 (configuration not stated) | 0% | -2% | 4% | -7% | -12%
CSc1ccc(C(=O)/C=C/c2ccc(N)cc2)cc1 | 13µM* | ? | 0.76µM* | 3.2µM* | 14µM*
CC(=O)NN1C(=O)/C(=C/c2ccc(C(C)C)cc2)SC1=S | 2% | 3% | 21µM* | -2% | -8%
Cc1c(-c2ccccc2)nc2ccccc2c1C(=O)Nc1ccncc1 | -3% | -2% | 2% | -2% | nt
COc1ccc(CCCc2nc3ccccc3[nH]2)cc1 | -4% | -2% | ? | -3% | nt
CCOc1ccc(-c2cnc3ccccc3n2)cc1 | 0.52µM* | ? | 0.17µM* | 4% | nt
CCSc1ncc(/C=N/Nc2ccc(Cl)cc2)n1C | ? | 1.6µM* | 3µM* | 2.8µM* | 20µM*
CC(=O)c1cccc(NC(=O)c2cnn(-c3ccccc3)c2C)c1 | ? | 3.2µM* | 9.5µM* | 4µM* | nt
N#CC1(NC(=O)COC(=O)c2nc(Cl)ccc2Cl)CCCCC1 | -1% | 0% | -22% | 1% | nt
Cc1cc2[nH]c(=O)c(=O)[nH]c2cc1S(=O)(=O)Nc1ccc(OC(F)(F)F)cc1 | nt | nt | -14% | nt | nt
O=C(O)CN1C(=O)/C(=C\c2cc(Br)ccc2OCc2ccc(Cl)cc2)SC1=S | 1% | -1% | -7% | 1% | nt
COc1ccc(/C=C/C(=O)c2ccc(O)cc2)cc1CN1CCOCC1 | 8% | 7% | ? | -4% | -13%[1.84 µM]
COc1ccc(OC)c(NC(=O)[C@@H]2CCCN2C(=O)c2cccs2)c1 | 10% | -2% | 1% | -2% | 5.6µM*
O=C(NC(Cc1ccccc1)C(=O)O)OCC1c2ccccc2-c2ccccc21 (configuration not stated) | 1% | -4% | ? | 0% | nt
O=C(Nc1nnc(S(=O)(=O)N2CCCCCC2)s1)c1ccccc1F | 10% | 22% | 17µM* | 19% | nt
CC(C)(C)C(=O)Nc1nnc(SCC(=O)NC2CCCCC2)s1 | -1% | 0% | -1% | -1% | nt
O=C(NCc1ccc2c(c1)OCO2)c1c(Cl)cccc1Cl | -8% | 2% | 5% | -1% | nt
COc1ccc(C(=O)NCC(=O)OCC(=O)Nc2cccc(S(=O)(=O)N3CCCC3)c2)cc1 | -1% | -3% | 12µM* | -9% | nt
CN(C)CCOCCP(=O)(c1ccccc1)c1ccccc1 | -1% | 0% | 6% | 6% | 7%
c1c2c(cc3sc(N4CCOCC4)nc13)OCO2 | ? | 2.8µM* | 6µM* | 1.1µM* | 11µM*
COc1ccc2nc(N/C(N)=N/S(C)(=O)=O)nc(C)c2c1 | ? | 17% | 15µM* | 14% | nt
CCOC(=O)c1cnc2c(ccc3ccccc32)c1Nc1ccc(OC)c(OC)c1 | nt | nt | -1% | nt | -1%
O=[N+]([O-])c1ccc2c(c1)N([O-])C1(CCCCC1)[N+]2=O | 2% | 0% | 15µM* | 10% | nt
COc1cccc(OC)c1C(=O)Nc1cccc(-c2nc3ccccc3[nH]2)c1 | -1% | -2% | -2% | -2% | nt
Cc1ccc(-c2nc3ccccc3[nH]2)s1 | ? | 1.6µM* | 3µM* | 0.63µM* | 7.1µM*
SMILES | ELG1 genotoxic | NPC1 prom act | FLuc modulator | Rab9 prom act | SMN2 splice enh
O=c1c2c3c(sc2nc2n1CCCCC2)CCC3 | ? | 15% | -15% | 27% | 0%
N#CCCSc1nc(N2CCOCC2)c2c(c1C#N)CCCC2 | 4% | -5% | 12% | -4% | -10%
O=[N+]([O-])c1ccccc1S(=O)(=O)Nc1cccc(-c2ccc(N3CCCC3)nn2)c1 | ? | 23% | 17µM* | 20% | nt
O=C(NCc1ccccn1)c1cc(-c2ccc(-c3ccccc3)cc2)nc2ccccc12 | -8% | 2.2µM* | 0.38µM* | 3.5µM* | nt
Cc1nc(SCc2ccc(Cl)cc2)c(C#N)c(C)c1Cl | nt | nt | -10% | nt | -5%
COc1ccccc1C(=O)NCC(=O)Nc1cccnc1 | 0% | 6% | 0% | -2% | -8%
CC(=O)c1cc2c(cc1N/C(=N/S(=O)(=O)c1ccccc1)c1ccc(Cl)cc1)OCO2 | -2% | -2% | 2% | -1% | ?
Cc1ccc(-n2nnc(-c3ccnc4ccccc34)n2)cc1 | 13µM* | 3.2µM* | 1.9µM* | 4.5µM* | nt
CCn1nc(C(=O)OCC(=O)c2c[nH]c3ccccc23)c2ccccc2c1=O | 3% | 5% | 24µM* | 1% | -10%
O=C(NC(=S)Nc1nc2c(s1)CCCC2)c1ccccc1 | 5.2µM* | 4µM* | 3.4µM* | ? | 2µM*
COc1ccccc1CNC(=O)COC(=O)c1cccc(S(=O)(=O)N2CCOCC2)c1 | -1% | 11% | -3% | -2% | nt
CCOc1ccccc1OCCCOc1ccc(C)cc1Cl | 6% | 27% | 11µM* | ? | nt
Cc1cc(C(=O)COC(=O)c2cccc(S(=O)(=O)N(C)C)c2)c(C)n1CC1CCCO1 (configuration not stated) | 10% | ? | 0.95µM* | 3.5µM* | nt
CCCCCC(=O)Nc1ccc(-c2csc(N)n2)cc1 | ? | 4% | 17µM* | ? | nt
CC(=O)c1ccc(NC(=O)c2cc(S(=O)(=O)N3CCCCCC3)cn2C)cc1 | nt | nt | -2% | nt | nt
COc1cc([N+](=O)[O-])cc(/C=N/NC(=O)CC#N)c1O | -4% | -14% | ? | -7% | -10%
CC(=O)c1cc(Cl)ccc1OCC(=O)NC1CCCC1 | -1% | ? | 17µM* | ? | nt
CC(=O)N1CCC(C(=O)Nc2ccc(S(=O)(=O)NCCc3ccccc3)cc2)CC1 | -3% | 1% | 2% | 3% | nt
COc1cccc(N2CCN(C(=O)CCn3nc(C)c(S(=O)(=O)N4CCCC4)c3C)CC2)c1 | nt | nt | -2% | nt | nt
COc1cc(SC)ccc1C(=O)Nc1ncc(C)s1 | ? | ? | 0.13µM* | 0.45µM* | 1.3µM*
CC1=[N+](CC(=O)c2ccccc2)CCn2cccc21 | ? | ? | 0% | 3.5µM* | nt
CC(=O)c1ccc(NC(=O)NC2CCCCCCC2)cc1 | 8.2µM* | 1.6µM* | 12µM* | 1.8µM* | nt
Cc1ccc(C)c(N2CCN(C(=O)c3cc4cc5ccc(C)cc5nc4o3)CC2)c1 | nt | nt | 0% | nt | -1%
COc1cc(/C=N/Nc2ccccc2[N+](=O)[O-])cc(OC)c1O | ? | 2% | ? | 1% | 8%
O=C(Nc1ccc2c(c1)OCCO2)c1ccc(CN2CCOCC2)cc1 | 4% | 28% | 11µM* | 3.5µM* | 2%
COCc1nc(-c2ccc(-c3ccccc3)nc2OC)no1 | 4% | ? | ? | 4µM* | 22µM*
COc1cccc(CNc2ccc(Br)cn2)c1O | ? | 1µM* | 1.5µM* | 2.8µM* | 14µM*
COc1ccc(C(=O)Nc2ccc(N3CCCC3)cc2)cc1 | ? | 26% | 7.6µM* | ? | 8%
